Structures can show the parent of a compound that is named as a salt.
Tested on: Klebsiella aerogenes DSM 30053
Experiment: fold change of Cadaverine concentration vs plate DMSO controls (fold change (ratio)); higher = more amine produced, active = hit call of the paper (significant change in both replicates, either direction)
Conditions: incubation time: 27 h, anaerobic, 37 °C
Summary of the method: (§1)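 Amine values are fold changes relative to DMSO-only wells on the same plate. They derive from 27 h, 37 °C anaerobic mGAM cultures of four gut bacterial strains in 80 µL wells, dosed at 20 µM final, or 50 µM final for sweeteners. Extraction of the whole culture, LC–triple-quadrupole MS in dynamic MRM mode, external calibration curves and within-batch drift correction were used, with 2 biological replicates averaged.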

Fold change of Cadaverine concentration, inactive:
COc1ccc2cc([C@H](C)C(=O)O)ccc2c1 [(S)-Naproxen] (20 µM) 0.988
COC(=O)Nc1nc2cc(C(=O)c3ccc(F)cc3)ccc2[nH]1 [Flubendazol] (20 µM) 1.01
O=C(O)COc1nn(Cc2ccccc2)c2ccccc12 [Bendazac] (20 µM) 1
O=C(O)Cc1ccc(-c2ccccc2)cc1 [Felbinac] (20 µM) 0.998
CCOc1ccc2c(c1)C(C)=CC(C)(C)N2 [Ethoxyquin] (20 µM) 0.986
CN1CC2c3ccccc3Oc3ccc(Cl)cc3C2C1 (configuration not stated) [Asenapine maleate] (20 µM) 0.998
CCOC(=O)OC(C)OC(=O)[C@@H]1N2C(=O)[C@@H](NC(=O)[C@H](N)c3ccccc3)[C@H]2SC1(C)C (some centres not stated) [Bacampicillin hydrochloride] (20 µM) 1.05
CCCOc1ccccc1-c1nc2[nH]nnc2c(=O)[nH]1 [Zaprinast] (20 µM) 1
CCCCC(O)c1ccccc1 (configuration not stated) [Fenipentol] (20 µM) 1.01
CN[C@H](CC(C)C)C(=O)N[C@H]1C(=O)N[C@@H](CC(N)=O)C(=O)N[C@H]2C(=O)N[C@H]3C(=O)N[C@H](C(=O)N[C@H](C(=O)O)c4cc(O)cc(O)c4-c4cc3ccc4O)[C@H](O)c3ccc(c(Cl)c3)Oc3cc2cc(c3O[C@@H]2O[C@H](CO)[C@@H](O)[C@H](O)[C@H]2O[C@H]2C[C@](C)(N)[C@H](O)[C@H](C)O2)Oc2ccc(cc2Cl)[C@H]1O [Vancomycin hydrochloride] (20 µM) 0.998
N#Cc1ccc(Oc2ccc3c(c2)COB3O)cc1 [Crisaborole] (20 µM) 0.994
COc1ccc([C@@H]2Sc3ccccc3N(CCN(C)C)C(=O)[C@@H]2OC(C)=O)cc1 [Diltiazem hydrochloride] (20 µM) 0.993

Tested on: Ruminococcus gnavus DSM 108212
Experiment: fold change of 2-Phenylethylamine concentration vs plate DMSO controls (fold change (ratio)); higher = more amine produced, active = hit call of the paper (significant change in both replicates, either direction)
Conditions: incubation time: 27 h, anaerobic, 37 °C
Summary of the method: as §1

Fold change of 2-Phenylethylamine concentration, inactive:
CC(=O)OCC(CCn1cnc2cnc(N)nc21)COC(C)=O [Famciclovir] (20 µM) 1.04
COC(c1ccccc1)(c1ccccc1)[C@H](Oc1nc(C)cc(C)n1)C(=O)O [Ambrisentan] (20 µM) 1.01
C[C@H](CCC(=O)O)[C@H]1CC[C@H]2[C@@H]3[C@@H](O)C[C@@H]4C[C@H](O)CC[C@]4(C)[C@H]3CC[C@]12C [Urosiol] (20 µM) 1.1
C=C(CC)C(=O)c1ccc(OCC(=O)O)c(Cl)c1Cl [Ethacrynic acid] (20 µM) 0.917
C[C@]12CC[C@@H]3c4ccc(O)cc4CC[C@H]3[C@@H]1C[C@@H](O)[C@@H]2O [Estriol] (20 µM) 0.884
Cc1cc2cc3c(C)cc(=O)oc3c(C)c2o1 [Trioxsalen] (20 µM) 0.936
O=C(Nc1cccc2c(=O)cc(-c3nnn[nH]3)oc12)c1ccc(OCCCCc2ccccc2)cc1 [Pranlukast] (20 µM) 0.865
C[N+]1(C)CCC(OC(=O)C(O)(c2ccccc2)C2CCCC2)C1 (configuration not stated) [Glycopyrrolate bromide] (20 µM) 1.02
CC(C)(O)c1ccccc1CC[C@@H](SCC1(CC(=O)O)CC1)c1cccc(/C=C/c2ccc3ccc(Cl)cc3n2)c1 [Montelukast] (20 µM) 0.842
C[C@@H]1C[C@H]2[C@@H]3C[C@H](F)C4=CC(=O)C=C[C@]4(C)[C@@]3(Cl)[C@@H](O)C[C@]2(C)[C@H]1C(=O)COC(=O)C(C)(C)C [Clocortolone pivalate] (20 µM) 1.17
CCOC(=O)C1=C[C@]2(CC)CCCN3CCc4c(n1c1ccccc41)[C@@H]32 [Vinpocetine] (20 µM) 0.972
Clc1ccccc1C(c1ccccc1)(c1ccccc1)n1ccnc1 [Clotrimazole] (20 µM) 0.929
CC(C[N+](C)(C)C)OC(N)=O (configuration not stated) [Bethanechol chloride] (20 µM) 1.01
C=CC(N)CCC(=O)O (configuration not stated) [Vigabatrin hydrochloride] (20 µM) 1
C=C1C[C@@]23CC[C@H]4[C@@](C)(CCC[C@@]4(C)C(=O)O[C@@H]4O[C@H](CO)[C@@H](O)[C@H](O)[C@H]4O)[C@@H]2CC[C@]1(O[C@@H]1O[C@H](CO)[C@@H](O)[C@H](O)[C@H]1O[C@@H]1O[C@H](CO)[C@@H](O)[C@H](O)[C@H]1O)C3 [Stevioside] (50 µM) 0.971

From the supplement of paper PMC12494721
